The full list was thinned out, with hits kept by preference.
ST2 inh – inhibitors of human ST2 (IL1RL1) binding to IL-33; Q01638; AlphaLISA ST2-Fc/biotin-IL-33 interaction, 1 h; inhibition, % for hits at 17 µM; actives 2.3% (n = 78,000); AID 1259354; in the data active = inhibition above about 30%
Numbers stand for hits; n = inactive.

SMILES | ST2 inh
Cc1cnn(-c2cnn3cccnc23)c1 | n
O=[N+]([O-])c1ccc(C2SCCN2S(=O)(=O)c2ccc(I)cc2)cc1 (stereo not drawn) | n
Cc1ccc(CCNS(=O)(=O)c2c(C)n[nH]c2C)cc1 | n
OCCN1CCN(c2nc(NCc3ccco3)c3ccccc3n2)CC1 | n
CCCCSc1nnc(-c2ccccc2N)c(=O)[nH]1 | n
Cc1c(C(C)NCc2ccc(F)c(F)c2)cnn1-c1ccccc1 (stereo not drawn) | n
CCOC(=O)c1[nH]ncc1CN1CCCC(c2nn(C)c(=O)n2CC)C1 (stereo not drawn) | n
COCCn1c(SCCC(=O)O)nc2c1c(=O)[nH]c(=O)n2C | n
CC(=O)Nc1ccc(Nc2nc(C)cc(Nc3ccc(C)cc3)n2)cc1 | n
Cc1ccccc1Cn1c(NCc2ccccc2)nc2c1c(=O)n(C)c(=O)n2C | n
Nc1ccc(N2C(=O)c3ccccc3C2=O)c(Cl)c1 | n
Cc1ccc(N2C(=O)C(C)SC23C(=O)Nc2ccccc23)cc1 (stereo not drawn) | n
COC(=O)Oc1cc2oc(=O)sc2cc1Cl | n
Cc1cnc(C(=O)N2CCn3nc(C(=O)NC4CC4)cc3C2)[nH]1 | n
Cc1ccc2[nH]c3c(c2c1)CCCC3NCc1ccc(F)cc1 (stereo not drawn) | 32%
Cc1cccc(Nc2nc(O)c(C3=c4cc(Br)ccc4=NC3=O)s2)c1C | 42%
CCOc1ccc2sc(C=NC3CCCCC3)c(O)c2c1 | 41%
Cc1ccc(C(=O)Nc2c3c(nn2-c2ccc(F)cc2)CS(=O)C3)cc1C (stereo not drawn) | n
Cc1ccc(Nc2cc(C)nc(Nc3ccc(NC(=O)c4ccc(Br)cc4)cc3)n2)cc1 | n
O=C(CSc1nnc(-c2ccco2)n1-c1ccccc1)NCC1CCCO1 (stereo not drawn) | n
O=C(c1cccn2c(=O)c3c4c(sc3nc12)CCCC4)N1CCC2(CC1)OCCO2 | n
CC1=C(C(=O)OC2CCCCC2)C(c2ccccc2Cl)n2nnnc2N1 (stereo not drawn) | n
Cn1c(=O)n(Cc2ccc(Cl)cc2)c(=O)c2c1nc(NCCO)n2Cc1ccccc1 | n
CCOc1cc(C2C(C(=O)OC(C)C)=C(C)NC3=C2C(=O)C(C(=O)OC)C(C)C3)ccc1O (stereo not drawn) | n
O=C(CSc1nc2c(c(=O)n1-c1ccc(F)cc1)SCC2)NCc1ccc(F)cc1 | n
SMILES | ST2 inh
Cc1nn(CCC(=O)N2CCC(N3CCCC3=O)CC2)c(C)c1C | n
COc1ccccc1CNC(=O)CSCc1ccc([N+](=O)[O-])cc1 | n
CN1C[C@@H](NC(=O)CC(C)(C)C)C[C@H]1c1nc(-c2cnccn2)no1 | 34%
Cc1ccc2[nH]c(CNC(C)c3cnn(-c4cccc(F)c4)c3C)c(C)c2c1 (stereo not drawn) | 32%
O=C(NC1(c2ccccc2)CC1)c1cc(COc2ccc(-n3cncn3)cc2)on1 | n
COc1ccc(CCNc2oc(COc3ccccc3C)nc2C#N)cc1 | 38%
CCC(=O)NC(N)=Nc1nc(C)c2cc(C)ccc2n1 | n
COCCOC(=O)c1c(C)oc2ccc(OCc3ccc(Cl)c(Cl)c3)cc12 | n
O=C1c2ccc(F)cc2C(=O)N1CCO | n
NNC(=O)C(=O)Nc1nc(-c2ccc(Br)cc2)cs1 | n
CCOc1ccc(CNc2ccc3c(c2)ncn3C(C)(C)C)cc1 | n
COc1ccccc1C1Nc2ccc(C(=O)c3ccccc3)cc2NC2=C1C(=O)CC(C)(C)C2 (stereo not drawn) | 31.0%
O=C(CCSc1ccccc1)NC1CC1 | n
COc1cccc(C2=NN(C(=O)Cc3ccc([N+](=O)[O-])cc3)C(O)(C(F)(F)F)C2)c1 (stereo not drawn) | n
COc1ccc(S(=O)(=O)N2CCC(C(=O)N3CCC(Cc4ccccc4)CC3)CC2)cc1 | n
CCOC(=O)c1cccnc1N1CCC(O)(c2ccc(C)cn2)CC1 | n
COc1cccc(CC2CN(C(=O)CNC(N)=O)CCO2)c1 (stereo not drawn) | n
COc1cccc(NC(=O)CSCc2ccc(Cl)cc2)c1 | n
CC1C(=O)C(C)C(c2ccc(F)cc2)NC1c1ccc(F)cc1 (stereo not drawn) | n
CC(C)NC(=O)N1CCC[C@@H](O)[C@H](NC(=O)c2ccc(OCc3ccccc3)cc2)C1 | n
NC(=O)CCc1c[nH]c2ccccc12 | n
O=C(Cn1cnc2c(oc3ccccc32)c1=O)NCc1ccc2c(c1)OCO2 | n
CCOC(=O)N1CCC(NCC2(c3cccc(F)c3)CCOCC2)CC1 | n
CCOC(=O)c1sc2nc(C)nc(NCCc3ccccc3Cl)c2c1C | n
Cc1cccc(-c2nc3cc([N+](=O)[O-])ccc3o2)c1 | n
SMILES | ST2 inh
Cc1ccc(N2C(=O)C3N=NN(CC(=O)Nc4cc(F)ccc4F)C3C2=O)cc1 (stereo not drawn) | n
Cc1nc(S(=O)(=O)c2ccccc2)c(N(C)C)o1 | n
Nc1ncnc2c1ncn2CCOc1ccccc1 | n
c1ccc(CN2CC[C@H](c3nnc(-c4cccnc4)o3)C2)cc1 | 34.0%
Cc1nc2cc(-c3ccccc3)nn2c(C)c1CCC(=O)NCCC1=CCCCC1 | n
CCOc1ccc(N2C(=O)S/C(=C\c3ccc(C)o3)C2=O)cc1 | 34%
Cn1c(=O)[nH]c(=O)c2c1nc1n2CC(c2ccc(Br)cc2)O1 (stereo not drawn) | n
N#Cc1nc(COc2ccc(Br)cc2)oc1N1CCCC1 | 72.0%

Compound activity from PubChem.
